# Test results reported in PubChem BioAssay AID504466 (National Center for Advancing Translational Sciences (NCATS), 2011).
# Hit rate of the full screen: of about 330,000 compounds, about 4,200 (1.3%) were called active. Where a call stands in place of a potency, no number is given. Not shown: some 6% with an inconclusive outcome. Calls come from the whole dose curve; as a rule, active = well fitted activation curve with a large enough effect; inconclusive = small, poorly fitted or top-dose-only effect; inactive = no such curve, though single readings can be large or run the other way. Only a selection was taken, and actives are over-represented in it overall.
# Test: qHTS screen for small molecules that induce genotoxicity in human embryonic kidney (HEK293T) cells expressing luciferase-tagged ELG1; note: nearly all actives have a fitted effect of over 60% in size
# Conditions: HEK293T ELG1-luciferase reporter, luminescence, 16 h; series mostly up to 46 µM
# Method in brief: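 16 hr compound incubation (37 °C, 5% CO2) of HEK293T cells carrying luciferase-tagged ELG1; luciferase then measured by ONE-Glo luminescence after 30 min at RT.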
# Potency is the fitted concentration of half-maximal effect.
row,Structure (SMILES),Potency
1,CC(OC(=O)c1ccc([N+](=O)[O-])cc1)C(=O)NCC1CCCCC1 (stereo unspecified),inactive
2,COc1ccc(-c2cc(=O)c3c(O)cc(O[C@@H]4O[C@H](CO[C@@H]5O[C@@H](C)[C@H](O)[C@@H](O)[C@H]5O)[C@@H](O)[C@H](O)[C@H]4O)cc3o2)cc1O,inactive
3,CC[C@]12c3[nH]c4ccc(OC)cc4c3CCN1C(=O)C(CC(=O)NCCN1CCOCC1)C[C@@H]2C(=O)N1CCN(C(=O)C2CC2)CC1 (stereo partly specified),inactive
4,COCCn1c(C)cc(C(=O)CN2c3cccc4cccc(c34)S2(=O)=O)c1C,inactive
5,CCCc1cc(C(=O)Nc2ccc(C(=O)OC)cc2)cs1,inactive
6,CS(=O)(=O)c1ccc(C(=O)NNC(=O)c2cccs2)cc1,inactive
7,Cc1ccc(S(=O)(=O)NCCC(=O)Nc2cccc(S(N)(=O)=O)c2)cc1C,inactive
8,CCC(CO)Oc1cc(NC(=O)c2cccc3ccccc23)c2ncn(C(C)C)c2c1 (stereo unspecified),inactive
9,COc1ccc(-c2cc(C(=O)N3CCN(c4ccc(F)cc4)CC3)no2)cc1,inactive
10,COc1ccc(NC(=O)CCN2CCCC2)c(OC)c1,inactive
11,CCN(C(=O)CSc1nnnn1-c1ccc(OC)cc1)C1CCS(=O)(=O)C1 (stereo unspecified),inactive
12,COc1ccc2nc3n(c(=O)c2c1)-c1ccc(Cl)cc1C(=O)NC3Cc1ccccc1 (stereo unspecified),inactive
13,Cc1ccccc1-n1c(C)cc(/C=C2\NC(=O)NC2=O)c1C,14.6 µM (active)
14,CCCCOc1ccc(-c2ncc(C(=O)OCC)c(N)n2)cc1,10.3 µM (active)
15,CCOc1ccccc1Nc1nnc(SCC(=O)NCC2CCCO2)s1 (stereo unspecified),inactive
16,COc1ccccc1CNS(=O)(=O)c1ccc(C)cc1,inactive
17,Clc1ccc(Nc2nc(-c3cccs3)cs2)nc1,1.16 µM (active)
18,CCc1ccc2oc(-c3ccc(N)cc3)nc2c1,0.206 µM (active)
19,COc1cccc(/C=C2\C=C(c3ccc(C)cc3)OC2=O)c1OC(C)=O,inactive
20,O=C(COC(=O)c1cc[n+]([O-])cc1)Nc1ccc(Cl)c(C(F)(F)F)c1,inactive
21,O=C(NC1CCCC1)c1cc(-c2ccccc2)on1,9.2 µM (active)
22,CCOC(=O)C1CCN(C(=O)CN2C(=O)NC(C)(c3ccc4cc(OC)ccc4c3)C2=O)CC1 (stereo unspecified),inactive
23,O=c1c2c(nc3cc(-c4cccc(Cl)c4)[nH]n13)CCCC2,0.517 µM (active)
24,O=C(COC(=O)c1ccccc1)Nc1ccccc1Sc1ccccc1,inactive
25,CCC1(CC)NC(=O)N(Cc2nc3ccccc3s2)C1=O,inactive
26,Cc1occc1C(=O)Nc1cccc(S(=O)(=O)N2CCOCC2)c1,inactive

row,Structure (SMILES),Potency
1,CC(=O)N(O)CCCCCNC(=O)CCC(=O)N(O)CCCCCNC(=O)CCC(=O)N(O)CCCCCNC(=O)CCC(=O)O,inactive
2,C=CC[C@H](CC(=O)NCCO)C(=O)N[C@@H](COC(=O)[C@@H](CC=C)Cc1ccc(F)cc1)Cc1c[nH]c2ccccc12,inactive
3,O=C(CSCc1ccccc1)N1CCc2ccccc21,2.59 µM (active)
4,CC(C)NC(=O)Nc1cccc2c1O[C@H](CN(C)S(=O)(=O)c1cccs1)[C@@H](C)CN([C@H](C)CO)C2=O,inactive
5,COc1ccccc1NC(=O)c1ccc(C)s1,11.6 µM (active)
6,COc1ccc(C2=NN(c3nc4ccccc4s3)C(=O)C2)cc1,inactive
7,Cc1nnc(NC(=O)c2ccc3nccnc3c2)s1,inactive
8,Cn1c(=NC(=O)c2cnccn2)sc2ccccc21,8.2 µM (active)
9,N#CCCN(C(=O)COC(=O)c1ccc2c(c1)OCCO2)c1ccccc1,inactive
10,O=C(NNc1ncnc2c1cnn2-c1ccccc1)c1ccco1,inactive
11,CC(=O)Nc1ccc(S(=O)(=O)NCC(=O)OCC(=O)c2ccc[nH]2)cc1,inactive
12,COc1cc(/C=N\Nc2ccc([N+](=O)[O-])cn2)ccc1OCC(=O)O,inactive
13,CCCCOc1ccc(C(=O)NCC(=O)OCC(=O)c2c(N)n(C)c(=O)n(C)c2=O)cc1,inactive
14,COc1cccc(-c2nnc(SCCOc3ccc4c(C)cc(=O)oc4c3)o2)c1,inactive
15,COc1ccc2nc(SCc3ccccc3)nc(C)c2c1,3.66 µM (active)
16,Cc1cccc(-c2noc(CCC(=O)NC3CCCC3)n2)c1,inactive
17,CC[C@@H]1CCCCc2ccccc2[C@@H](C(=O)C[C@H](O)CC(C)=O)OC1=O,inactive
18,COC(=O)c1ccc(CNC(=O)c2ccc3oc(C(C)C)nc3c2)cc1,20.6 µM (active)
19,Cc1cccc(NS(=O)(=O)c2ccc(C)c(C(=O)NCc3cccnc3)c2)c1,inactive
20,O=C(Nc1ccc2c(c1)OCO2)c1ccc(N2C(=O)c3ccccc3C2=O)cc1,inactive
21,O=C(Nc1cccc(S(=O)(=O)N2CCCCC2)c1)c1cncc(Br)c1,inactive
22,S=c1[nH]c(-c2cccs2)cn1-c1ccccc1,inactive
23,CCN(CC)c1ccc(/C=N/NC(=O)c2cnccn2)c(O)c1,18.3 µM (active)
24,Cc1cc(=O)oc2cc(OCC3CC(c4ccccc4Cl)=NO3)ccc12 (stereo unspecified),7.94 µM (active)
25,COc1cc(NC(=O)c2[nH]cnc2C(N)=O)cc(C(=O)Nc2cccc(C(F)(F)F)c2)c1,inactive
26,CC(=O)c1ccc2c(c1)OCCOCCOc1ccc(C(C)=O)cc1OCCOCCO2,inactive

row,Structure (SMILES),Potency
1,O=C(c1ccc(N2CCOCC2)c([N+](=O)[O-])c1)N1CCN(c2ccccc2F)CC1,inactive
2,CC1Sc2ccc(C(=O)NCc3ccccc3Cl)cc2NC1=O (stereo unspecified),inactive
3,COc1ccc(CNC(=O)C[C@H]2C[C@H](C(=O)N3CCOCC3)[C@@]3(C)c4[nH]c5cc(CCC(=O)N(C)C)ccc5c4CCN3C2=O)cc1OC,inactive
4,C=CC[C@@H](Cc1ccc(F)cc1)C(=O)OC[C@H]1CCCN1C(=O)[C@H](CC=C)CC(=O)N(CCO)Cc1ccccc1,inactive
5,CCCOc1ccccc1-c1nc(SCCC(=O)O)n[nH]1,inactive
6,O=c1c2ccccc2nc(N/N=C/c2ccccc2)n1O,inactive
7,COc1cccc(C(=O)Nc2cccnc2)c1OC,inactive
8,O=C(Nc1cccc(S(=O)(=O)N2CCCC2)c1)c1cncc(Br)c1,inactive
9,Cc1cccc(C(=O)OCC(=O)NC(C)C2CC3CCC2C3)c1O (stereo unspecified),inactive
10,CC1CCCCC1NC(=O)Cn1cnc2c1c(=O)n(C)c(=O)n2C (stereo unspecified),inactive
11,COc1ccc(/C=N/Nc2ccccc2C(=O)O)cc1,1.3 µM (active)
12,CC(C)c1ccc(C(=O)NCCCc2ccccc2)cc1,18.4 µM (active)
13,O=C(Nc1ccc(Cl)cn1)c1ccc2c(c1)OCCO2,1.16 µM (active)
14,COc1ccc2nc(NC(=O)NC3CCCCC3)sc2c1,inactive
15,C=CC(COCc1ccccc1)N(CC(=O)OC)S(=O)(=O)c1cc(Br)ccc1OC (stereo unspecified),inactive
16,COc1ccc(CN2C(CC(=O)Nc3cccnc3)c3ccc(C(F)(F)F)cc3S2(=O)=O)cc1 (stereo unspecified),inactive
17,CS(=O)(=O)c1ccc2nc(NC(=O)c3ccc(Cl)nc3)sc2c1,inactive
18,Cc1ccc(-c2nnc(SC(C)C#N)n2N)cc1 (stereo unspecified),inactive
19,CC(C)COc1ccc(C(=O)NNC(=O)CCC(=O)c2cccs2)cc1,inactive
20,COCCNC(=O)COc1ccccc1C,inactive
21,O=C(CCNC(=O)c1ccccc1Cl)NN=Cc1ccco1,inactive
22,Cc1ccc(-c2csc(NC(=O)Cn3[nH]c(=O)c4ccccc4c3=O)n2)cc1,inactive
23,O=C(COC(=O)COc1cc(Cl)c(Cl)cc1Cl)NC1CC1,inactive
24,COc1ccc(CCNC(=O)COC(=O)c2ncc(Cl)c(Cl)c2Cl)cc1OC,inactive
25,CCOc1ccccc1-c1cc(C(=O)N2CCOCC2)c2ccccc2n1,inactive
26,COc1cccc(NC(=O)COc2cccnc2[N+](=O)[O-])c1,inactive

row,Structure (SMILES),Potency
1,CN(CCc1ccccc1)C(=O)c1cccc(NC(=O)Cc2ccc([N+](=O)[O-])cc2)c1,inactive
2,COc1ccc2c(c1OC)C(=O)c1ccccc1C2=O,5.17 µM (active)
3,C[C@H](CO)N1C[C@H](C)[C@@H](CN(C)C(=O)NC2CCCCC2)Oc2ccc(NC(=O)c3ccncc3)cc2C1=O,inactive
4,O=C(OCC(=O)N1CCCCC1)c1ccc(OC(F)(F)F)cc1,inactive
5,Cc1onc(-c2c(F)cccc2Cl)c1C(=O)OCC(=O)N1C(C)CCCC1C (stereo unspecified),inactive
6,Clc1cccc(N=C2NN=C(c3ccc4c(c3)OCCO4)CS2)c1,2.31 µM (active)
7,COc1ccc(OC)c(-c2csc(NC(=O)COC(=O)C3CC3)n2)c1,inactive
8,O=C(C[C@H]1C[C@H](C(=O)N2CCOCC2)[C@@]2(CCC3CCCC3)c3[nH]c4ccc(Cl)cc4c3CCN2C1=O)NCc1ccco1,inactive
9,Cc1nn2c(=O)cc(COC(=O)c3ccc(NC(=O)C(C)(C)C)cc3)nc2s1,inactive
10,CCN(CC)S(=O)(=O)c1ccc(C)c(NC(=O)COc2ccc(Br)cc2Cl)c1,inactive
11,Cc1cc(C(=O)NNC(=O)c2ccccc2O)c(C)o1,inactive
12,CC(C)n1cnc2c(NCc3ccccc3)cc(OCC3CCN(C)CC3)cc21,inactive
13,O=C(CSc1ncnc2sccc12)NC1CCS(=O)(=O)C1 (stereo unspecified),inactive
14,COc1cccc(CNC(C)C(=O)Nc2ccc(S(=O)(=O)N3CCCC3)cc2)c1 (stereo unspecified),inactive
15,O=C(Nc1ccc(NC(=O)c2ccccc2F)cc1)c1ccccc1F,inactive
16,N#Cc1ccccc1NC(=O)c1cccc(COc2ccc(Cl)cc2Cl)c1,0.461 µM (active)
17,C=CCn1c(SCc2c(C)noc2C)nc2sc3c(c2c1=O)CCC(C)C3 (stereo unspecified),inactive
18,COc1ccc2sc(-c3ccc(N(C)C)cc3)c(-c3ccc4cc[nH]c4c3)c2c1,inactive
19,Cn1nnnc1SCC(=O)Nc1cccc(S(=O)(=O)N2CCCCC2)c1,inactive
20,CC(=O)Nc1ccc(Nc2c3ccccc3nc3ccccc23)cc1,13 µM (active)
21,COc1ccc(C(=O)NCc2nnc(SCCOc3ccccc3)n2C)cc1,inactive
22,COc1ccc2[nH]c3c(c2c1)CCN1C(=O)C(CC(=O)NCc2cccc(C(F)(F)F)c2)C[C@H](C(=O)N2CCOCC2)[C@@]31C (stereo partly specified),inactive
23,CC(=NNC(=O)c1ccc2nc[nH]c2c1)c1ccc(Br)cc1,inactive
